# Reference: PubChem BioAssay (NCI)
# Values joined by “and” are separate entries in the source; they are usually repeats but may differ in a detail not shown here. Identical values can stand only once. Compounds without any hit were thinned out: in the full panel of roughly 83,000, 20% have a hit.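 Treatment: one concentration, 48 hours, 96-well format. Scoring: percent growth, with anything below 10 considered active.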 Active and inactive are the calls of the source.
# What was measured:
# Assay in all cases: NCI-60 one-dose screen, 48 h (100 = growth as untreated, 0 = no growth, -100 = all killed)
# Conditions in all cases: 10 µM unless noted
# SK-MEL-2 melanoma = system: SK-MEL-2 melanoma
# EKVX NSCLC = system: EKVX NSCLC
# SN12C renal = system: SN12C renal
# UO-31 renal = system: UO-31 renal
# TK-10 renal = system: TK-10 renal
# ACHN renal = system: ACHN renal
# CAKI-1 renal = system: CAKI-1 renal
# A498 renal = system: A498 renal
# CCRF-CEM leukemia = system: CCRF-CEM leukemia
# MOLT-4 leukemia = system: MOLT-4 leukemia
# SR leukemia = system: SR leukemia
# OVCAR-8 ovarian = system: OVCAR-8 ovarian
# OVCAR-5 ovarian = system: OVCAR-5 ovarian
# OVCAR-4 ovarian = system: OVCAR-4 ovarian
# SK-OV-3 ovarian = system: SK-OV-3 ovarian
# IGROV1 ovarian = system: IGROV1 ovarian
# OVCAR-3 ovarian = system: OVCAR-3 ovarian
# HS 578T breast = system: HS 578T breast
# NCI/ADR-RES ovarian = system: NCI/ADR-RES ovarian
# RPMI-8226 leukemia = system: RPMI-8226 leukemia
SMILES,growth (SK-MEL-2 melanoma),growth (EKVX NSCLC),growth (SN12C renal),growth (UO-31 renal),growth (TK-10 renal),growth (ACHN renal),growth (CAKI-1 renal),growth (A498 renal),growth (CCRF-CEM leukemia),growth (MOLT-4 leukemia),growth (SR leukemia),growth (OVCAR-8 ovarian),growth (OVCAR-5 ovarian),growth (OVCAR-4 ovarian),growth (SK-OV-3 ovarian),growth (IGROV1 ovarian),growth (OVCAR-3 ovarian),growth (HS 578T breast),growth (NCI/ADR-RES ovarian),growth (RPMI-8226 leukemia)
Cc1ccc(S(=O)(=O)OC[C@@]2(C)CC[C@]3(C)CC[C@]4(C)C(=CC[C@@H]5[C@@]6(C)CCCNC(C)(C)[C@@H]6CC[C@]54C)[C@@H]3C2)cc1,-59% (active),9.58% (active),-88.3% (active),-2.29% (active),-61.1% (active),-100% (active),-92.4% (active),86.8% (inactive),-28.6% (active),-42.1% (active),-39.3% (active),-50.2% (active),-84% (active),-78.5% (active),75.2% (inactive),-84.9% (active),-95.8% (active),-20% (active),-65.8% (active),–
O=C1/C(=C/c2ccccc2)CN(C(=O)C(Cl)Cl)C/C1=C\c1ccccc1,38.4% (inactive),12.2% (inactive),-40.7% (active),-52.8% (active),59.5% (inactive),-74.6% (active),4.64% (active),4.17% (active),–,4.99% (active),-4.98% (active),10.7% (inactive),31.7% (inactive),29.7% (inactive),90.2% (inactive),-25.1% (active),-52.7% (active),4.17% (active),13.5% (inactive),-25.6% (active)
Cc1nnc(NS(=O)(=O)c2ccc(N=Nc3ccc(N)nc3N)cc2)s1,104% (inactive) and 116% (inactive),104% (inactive) and 105% (inactive),92.3% (inactive) and 105% (inactive),76.1% (inactive) and 80.1% (inactive),112% (inactive) and 111% (inactive),103% (inactive) and 110% (inactive),98% (inactive) and 96% (inactive),99.7% (inactive) and 123% (inactive),100% (inactive) and 105% (inactive),102% (inactive) and 96.3% (inactive),94.2% (inactive) and 94.5% (inactive),107% (inactive) and 116% (inactive),98.7% (inactive) and 99.3% (inactive),110% (inactive) and 105% (inactive),111% (inactive),123% (inactive) and 108% (inactive),124% (inactive) and 105% (inactive),121% (inactive) and 105% (inactive),102% (inactive) and 106% (inactive),–
COC(=O)c1[nH]nc(OC)c1C1(C(C#N)c2nc3ccccc3s2)CCCc2ccccc21 (stereo not given),88.7% (inactive),88.5% (inactive),86% (inactive),72.4% (inactive),139% (inactive),89.1% (inactive),94.5% (inactive),109% (inactive),96.5% (inactive),102% (inactive),99.8% (inactive),100% (inactive),80.3% (inactive),103% (inactive),87% (inactive),79% (inactive),98.6% (inactive),99.2% (inactive),101% (inactive),–
COc1ccc2nc3cc(Cl)ccc3c(NCCCNCCC(C)O)c2c1 (stereo not given),-48.2% (active),-7.41% (active),-25.9% (active),-28.1% (active),8.67% (active),-1.05% (active),-3.91% (active),-79% (active),–,-18.1% (active),-37.3% (active),0.828% (active),-18.8% (active),-28.9% (active),3.74% (active),-10.7% (active),-38.2% (active),0.958% (active),43.7% (inactive),-19.8% (active)
COc1ccc(-c2cc(-c3cccc(Cl)c3)c(C#N)c(=O)[nH]2)c(OC)c1,105% (inactive),95.2% (inactive),97.1% (inactive),85.3% (inactive),103% (inactive),97.2% (inactive),90.9% (inactive),68.2% (inactive),-2.24% (active),103% (inactive),111% (inactive),94.4% (inactive),99.1% (inactive),91.8% (inactive),114% (inactive),92.1% (inactive),90.5% (inactive),74.4% (inactive),90.9% (inactive),–
CCCCCCCCCCCCCCCCCCn1cc(COc2ccc(C=O)cc2)nn1,96.4% (inactive),90.1% (inactive),97.5% (inactive),93% (inactive),99.9% (inactive),104% (inactive),104% (inactive),105% (inactive),–,92.4% (inactive),85.6% (inactive),102% (inactive),120% (inactive),103% (inactive),91.3% (inactive),103% (inactive),96.8% (inactive),110% (inactive),96.4% (inactive),95.3% (inactive)
Nc1n[nH]c2cccc(C#Cc3cccc(C(=O)Nc4ccc(CN5CCOCC5)c(C(F)(F)F)c4)c3)c12,23.3% (inactive),63.4% (inactive),54.8% (inactive),22.3% (inactive),76.2% (inactive),24.8% (inactive),73.4% (inactive),67.5% (inactive),–,16.9% (inactive),36.1% (inactive),12.5% (inactive),41.2% (inactive),47.2% (inactive),88.8% (inactive),18.6% (inactive),60.5% (inactive),29.5% (inactive),18.4% (inactive),16.4% (inactive)
CC[C@@H]1NC(=O)[C@H]([C@H](O)[C@H](C)C/C=C/c2ccc(CN3C(=O)C(C)=C(C)C3=O)cc2)N(C)C(=O)[C@H](C(C)C)N(C)C(=O)[C@H](CC(C)C)N(C)C(=O)[C@H](CC(C)C)N(C)C(=O)[C@@H](C)NC(=O)[C@H](C)NC(=O)[C@H](CC(C)C)N(C)C(=O)[C@H](C(C)C)NC(=O)[C@H](CC(C)C)N(C)C(=O)CN(C)C1=O,81% (inactive),49.1% (inactive),83.9% (inactive),57.3% (inactive),75% (inactive),74.7% (inactive),86.3% (inactive),54.2% (inactive),–,62.4% (inactive),46.9% (inactive),78.5% (inactive),75.9% (inactive),74.4% (inactive),83.4% (inactive),68.6% (inactive),76.7% (inactive),83.9% (inactive),76.5% (inactive),53.3% (inactive)
CCCN1C(=O)/C(=c2\sc3n(c2=O)C2C(NN=3)N(CC)C(=O)N2CC)c2ccccc21 (stereo not given),55% (inactive),52.4% (inactive),23.1% (inactive),33.6% (inactive),73.9% (inactive),33.1% (inactive),33.8% (inactive),–,13.6% (inactive),19.1% (inactive),17% (inactive),7.65% (active),27.5% (inactive),48.8% (inactive),43.7% (inactive),16% (inactive),12.4% (inactive),16.8% (inactive),0.109% (active),21.9% (inactive)
O=C(Nc1ccc2ccccc2c1)c1cc2ccccc2cc1O,79.3% (inactive),99.7% (inactive),89.2% (inactive),58.8% (inactive),103% (inactive),89.2% (inactive),87.1% (inactive),–,75% (inactive),82.2% (inactive),82% (inactive),102% (inactive),98.8% (inactive),82.9% (inactive),94.3% (inactive),59.8% (inactive),-0.789% (active),105% (inactive),87.6% (inactive),49.9% (inactive)
Nc1ccc(S(=O)(=O)c2ccc(N)cc2)cc1,122% (inactive) and 113% (inactive),94.7% (inactive),101% (inactive),89.8% (inactive) and 75.5% (inactive),100% (inactive),96.9% (inactive) and 110% (inactive),86.6% (inactive),–,94.8% (inactive) and -23.9% (active),109% (inactive) and 108% (inactive),99.7% (inactive) and 121% (inactive),97.2% (inactive) and 93.1% (inactive),104% (inactive) and 96.4% (inactive),111% (inactive) and 117% (inactive),118% (inactive) and 102% (inactive),108% (inactive) and 61% (inactive),121% (inactive) and 112% (inactive),106% (inactive) and 96.8% (inactive),101% (inactive) and 97.2% (inactive),96.7% (inactive) and 85.4% (inactive)
O=C1C=C(Nc2ccccc2)c2ncccc2C1=O,-66.8% (active),-85.3% (active),-88.8% (active),-98.6% (active),-96.9% (active),-98.3% (active),-95.9% (active),–,-29.9% (active),-49.6% (active),-28.2% (active),-92.7% (active),-90.3% (active),-95.2% (active),-91.1% (active),-66.7% (active),-74.6% (active),-8.31% (active),-24.8% (active),–
COc1ccc(-c2cc(-c3cccnc3)nc3sc4c(Cl)nnnc4c23)cc1OC,98.3% (inactive),111% (inactive),92.9% (inactive),76.3% (inactive),129% (inactive),87.4% (inactive),101% (inactive),–,33.6% (inactive),49.1% (inactive),6.41% (active),91.4% (inactive),118% (inactive),96.5% (inactive),109% (inactive),81.6% (inactive),91.9% (inactive),89.2% (inactive),108% (inactive),58% (inactive)
